Assay results reported in ChEMBL document CHEMBL3988442, “University of Dundee, Small-Polar-MMV Screening Library” (2021).

What follows are compounds tested against T1, Aspartate--tRNA(Asp/Asn) ligase (Mycobacterium tuberculosis (strain ATCC 25618 / H37Rv)) (UniProt P9WFW3) (assay: Assay for Asp RNA synthetase-1 from Mycobacterium tuberculosis). Conditions: 30 µM.
T1 sequence (whole entry): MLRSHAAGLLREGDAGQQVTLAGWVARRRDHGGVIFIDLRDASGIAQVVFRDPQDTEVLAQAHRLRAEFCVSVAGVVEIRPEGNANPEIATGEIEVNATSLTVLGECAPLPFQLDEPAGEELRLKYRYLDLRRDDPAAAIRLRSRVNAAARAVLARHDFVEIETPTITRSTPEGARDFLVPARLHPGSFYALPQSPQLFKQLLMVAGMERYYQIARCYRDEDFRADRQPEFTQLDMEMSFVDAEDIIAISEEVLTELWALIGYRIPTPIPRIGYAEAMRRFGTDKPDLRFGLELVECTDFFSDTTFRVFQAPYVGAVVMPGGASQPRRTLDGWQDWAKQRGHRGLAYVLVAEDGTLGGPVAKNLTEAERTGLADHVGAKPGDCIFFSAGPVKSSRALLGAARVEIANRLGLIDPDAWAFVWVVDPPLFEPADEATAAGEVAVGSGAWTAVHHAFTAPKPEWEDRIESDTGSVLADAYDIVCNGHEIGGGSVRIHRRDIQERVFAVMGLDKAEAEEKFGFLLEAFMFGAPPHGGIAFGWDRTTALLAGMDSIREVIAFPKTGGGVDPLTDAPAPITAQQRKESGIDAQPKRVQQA
Assay type: functional
Set-up: scale not given: in the data most compounds retested in dose-response had high values

SMILES	Percent Effect [%]
c1cn(Cc2nnc(C3CCN(C4CCOCC4)CC3)n2C2CC2)cn1	-3.53
CC(C)(C)OC(=O)NC(C)(C)c1noc(CN2CCCCC2)n1	-0.448
Cc1ccc2ncnc(N3CCOCC3c3c(C)nn(C)c3C)c2c1 (stereo not given)	-0.356
CCN(CC1CN(CCc2ccccn2)CCO1)c1cccnn1 (stereo not given)	-1
CCN(CC)C(=O)CCNC(=O)Cc1nc(-c2ccco2)oc1C	-1.21
CN(CCO)Cc1nnc(C2CCN(C3CCCCC3)CC2)n1C	4.1
O=C(NC1(c2nnn(CCO)n2)CCCC1)c1ccccc1	-6.13
Cn1nccc1C(=O)N1CCOC(Cc2cccc(C(F)(F)F)c2)C1 (stereo not given)	-2.91
Cc1ccc(S(=O)(=O)NCCNC(=O)c2ccoc2)cc1F	-4.4
CCN(CC(=O)NC)C(=O)Cc1nc(-c2ccco2)oc1C	-4.7
CN(C)CCn1c(=O)oc2ccc(NC(=O)c3cc(Cl)c[nH]3)cc21	5.07
CCC(C)NC(=O)c1ccccc1-n1cnnn1 (stereo not given)	-5.94
Cc1ncc(C(=O)N2C[C@H]3CC[C@@H]2CN(S(=O)(=O)N(C)C)C3)c(C)n1	-0.678
CCSCCC(=O)Nc1ncn(CC(=O)NCc2ccccc2)n1	-2.33
Cc1cc(N2CCN(Cc3ccc(C)o3)CC2)cc(C)n1	-1.34
CCn1nc(C)c(CCn2ccnc2-c2cc3n(n2)CCCNC3)c1C	-1.76
O=C(c1cncc(N2CCC3(CCNCC3)CC2)n1)N1CCCC1	-3.85
Cc1c[nH]c(CN(C)C(=O)c2cccc(CCC(C)(C)O)c2)n1	-1
CC(C)c1noc(CN2CCC3(CCCO3)CCC2=O)n1 (stereo not given)	-1.21
Cc1cc(C)n(CC2CCCCN2CC(=O)Nc2nncs2)n1 (stereo not given)	-0.218

SMILES	Percent Effect [%]
N#Cc1cccc(CS(=O)(=O)NCCC(O)c2ccccc2)c1 (stereo not given)	-1.46
O=C(O)c1ccn(-c2ccccc2NS(=O)(=O)c2ccccc2)n1	1.9
CSC(C)(C)CNC(=O)NC1CCSCC1	0.103
CC(C)(C)N1CC(C(=O)N2CCN(CCc3ccccc3)CC2)CC1=O (stereo not given)	0.448
CNC(=O)c1cccc(CNC(=O)C2CC(=O)N(CCN(C)C)C2)c1 (stereo not given)	-2.01
COc1nc(C)c(C(=O)N(C)Cc2nc(-c3ccccn3)no2)s1	1.83
CCS(=O)(=O)c1ccc(N2CCC(NC(C)=O)CC2)cc1	1.78
Cc1nn(C)c(C)c1C1COCCN1c1ncnc2sccc12 (stereo not given)	0.54
CC(=O)N1CCCN(c2nccc(-c3cn(C)nc3C)n2)CC1	-4.22
CN(Cc1cc[nH]n1)C(=O)c1cccc(CCC(C)(C)O)c1	-0.264
O=C(c1ccncc1)N1C[C@@H]2CC[C@H](C1)N(C(=O)N1CCOCC1)C2	2.77
COc1cccc(Cc2nnc(SC3CCOC3=O)o2)c1 (stereo not given)	-2.01
CCn1nc(C)c(CNC(=O)c2cn(CC3CCCO3)nn2)c1C (stereo not given)	-4.13
CCC(C(=O)NCc1ccncc1)N(c1cccc(C)c1)S(C)(=O)=O (stereo not given)	-1.51
CCS(=O)(=O)N1CCC(c2nnc(CN3CCCC3)n2C2CC2)CC1	-0.379
CC(C)CN1CCc2[nH]cnc2C12CCN(C(=O)c1cccnc1)CC2	1.3
Cc1cc(F)ccc1OC1(C(=O)O)CCN(Cc2ccncc2)CC1	-3.25
CCNC(=O)NC(=O)CSC(C)c1c(F)cccc1F (stereo not given)	-1.51
CCCc1nc(N2Cc3cnn(Cc4ccc(F)cc4)c3C2)no1	-0.77
Cc1ccccc1CS(=O)(=O)NCCCN1CCCCC1	-2.17
